PubChem BioAssay (NCATS)
Results filed as inconclusive are left out. The source made the active and inactive calls. Unless noted, calls follow the shape of the dose curve; as a rule, active = well fitted curve in the direction sought with a large enough effect; inconclusive = small, poorly fitted or top-dose-only effect, or another doubt; inactive = no such curve, though single readings can be large; an effect the other way counts as inactive or inconclusive.

Assays:
[1] = target: Luciferin 4-monooxygenase (Photinus pyralis) (UniProt P08659); test: Biochemical firefly luciferase enzyme assay for NPC (AID 624030);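 also: purified P. pyralis luciferase at 10 nM with luciferin and ATP substrate; nearly all actives have a fitted effect of over 70% in size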; details: purified P. pyralis luciferase, luminescence, 5 min; series mostly up to 58.6 µM
Chain of Luciferin 4-monooxygenase (Photinus pyralis) (P08659 whole entry, looked up): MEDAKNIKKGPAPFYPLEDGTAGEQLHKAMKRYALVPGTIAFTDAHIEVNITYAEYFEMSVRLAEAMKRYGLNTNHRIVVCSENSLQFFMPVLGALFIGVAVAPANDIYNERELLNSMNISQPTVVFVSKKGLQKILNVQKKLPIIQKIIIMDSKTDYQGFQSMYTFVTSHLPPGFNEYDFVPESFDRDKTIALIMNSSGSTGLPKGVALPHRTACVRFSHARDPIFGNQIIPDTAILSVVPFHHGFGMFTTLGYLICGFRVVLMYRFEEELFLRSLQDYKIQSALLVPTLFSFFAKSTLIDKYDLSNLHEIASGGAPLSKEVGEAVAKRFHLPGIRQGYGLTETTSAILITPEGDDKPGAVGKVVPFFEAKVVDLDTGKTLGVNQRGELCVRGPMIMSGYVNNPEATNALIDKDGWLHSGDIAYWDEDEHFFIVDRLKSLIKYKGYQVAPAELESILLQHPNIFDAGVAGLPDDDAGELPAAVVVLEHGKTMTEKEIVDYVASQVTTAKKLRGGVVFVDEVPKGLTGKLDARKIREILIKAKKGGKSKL
Summary of the method: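 Direct inhibition of firefly luciferase enzyme (10 nM final, 50 mM Tris Acetate) assessed by luminescence within 5 minutes. Percent activity scaled between DMSO and PTC124 positive control, with concentration-effect curves classified by fit quality and response.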

[2] = S16 Schwann cell PMP22 intronic element beta-lactamase assay (AID 624044; calls by dose curve; also: nearly all actives have a fitted effect of over 15% in size); details: S16 rat Schwann cells, PMP22 element beta-lactamase FRET, 24 h; series mostly up to 17.1 µM
Summary of the method: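 Beta-lactamase reporter under a PMP22 intronic regulatory element in stable S16 rat Schwann cells; 24 h compound exposure. 460 nm blue signal normalized between DMSO (0%) and potassium clavulanate, with 535 nm FRET tracking viability; curves classed by r2 and response.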

[3] = tested on: CP260; test: qHTS profiling for inhibitors of Plasmodium falciparum proliferation (AID 504749); also: nearly all actives have a fitted effect of over 60% in size; details: P. falciparum in erythrocytes, SYBR Green DNA, 72 h; series mostly up to 12.8 µM
Summary of the method: (§1)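 SYBR Green fluorescence of parasite DNA, read after lysis and overnight dark incubation, measured growth over 72 h in erythrocyte culture at 0.3% parasitemia and 2.5% hematocrit. Data normalised to DMSO and 0.29 uM artemisinin, with plate-drift correction.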

[4] = tested on: CP268; test: as above; details: P. falciparum in erythrocytes, SYBR Green DNA, 72 h; series mostly up to 12.8 µM
Summary of the method: as §1

[5] = tested on: CP315; test: as above; details: P. falciparum in erythrocytes, SYBR Green DNA, 72 h; series mostly up to 12.8 µM
Summary of the method: as §1

[6] = tested on: DIV14; test: as above; details: P. falciparum in erythrocytes, SYBR Green DNA, 72 h; series mostly up to 12.8 µM
Summary of the method: as §1

[7] = tested on: JCK; test: as above; details: P. falciparum in erythrocytes, SYBR Green DNA, 72 h; series mostly up to 12.8 µM
Summary of the method: as §1

[8] = tested on: TAB165; test: as above; details: P. falciparum in erythrocytes, SYBR Green DNA, 72 h; series mostly up to 12.8 µM
Summary of the method: as §1

[9] = tested on: W2; test: as above; details: P. falciparum in erythrocytes, SYBR Green DNA, 72 h; series mostly up to 12.8 µM
Summary of the method: as §1

[10] = Cell Viability - BJ (AID 421; calls by dose curve;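 also: potency is read from the fitted curve at half-maximal effect; cells exposed to compound for 40 hours at 37 °C before readout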); details: BJ fibroblast viability, qHTS
Summary of the method: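 Cytotoxicity in human BJ foreskin fibroblasts is scored as loss of cellular ATP after a 40-hour exposure, measured by luciferase luminescence. Controls are DMSO and 100 uM tamoxifen.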

[11] = Cell Viability - Jurkat (AID 426;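 active = dose-dependent loss of cell ATP signal giving a full or clear fitted curve, ranked by lower potency value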;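 also: potency is read from the fitted curve at half-maximal effect; cells exposed to compound for 40 hours at 37 °C before ATP read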); details: qHTS
Summary of the method: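 Cytotoxicity taken as drop in cellular ATP (CellTiter-Glo luminescence, 20 min room temperature) after 40 hr, 37C treatment of 5000 Jurkat Clone E6-1 cells per well; concentration-response fitted with Hill equation for AC50.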

[12] = Cell Viability - Hek293 (AID 427;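 active = compounds whose dose-response curve shows a full or clear partial loss of cell viability, called from curve shape rather than a numeric limit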;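 also: potency is read from the fitted curve at half-maximal effect; cells exposed to compound for 40 hours at 37 °C before reading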); details: qHTS
Summary of the method: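 qHTS, human embryonic kidney (adenovirus-transformed) cells; 40 hr cpd, 37 °C; CellTiter-Glo ATP luminescence. Norm: DMSO = 0, 100 uM tamoxifen = 100% inhibition. Hill-fit AC50.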

[13] = Cell Viability - HepG2 (AID 433; calls by dose curve;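 also: potency is read from the fitted curve at half-maximal effect; cells exposed to compound for 40 hours; potency for ATP loss meaning cytotoxicity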); details: qHTS
Summary of the method: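 ATP luminescence (CellTiter-Glo) after 40 h compound exposure, 37 °C, HepG2, 1500 cells/well, complete medium. Normalized: DMSO = basal, 100 uM tamoxifen = 100% inhibition. AC50 via standard Hill equation.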

[14] = Cell Viability - MRC5 (AID 434; calls by dose curve;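 also: potency is read from the fitted curve at half-maximal effect; cells exposed to compound for 40 hours at 37 °C; potency reflects cytotoxicity seen as loss of intracellular ATP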); details: MRC5 lung fibroblast viability, qHTS
Summary of the method: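 AC50 values come from Hill-equation fits of intracellular ATP loss, measured by CellTiter-Glo luminescence. Normal lung fibroblasts (MRC5) had 40 hr compound treatment at 37 C, normalized between DMSO and 100 uM tamoxifen.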

[15] = Cell Viability - SK-N-SH (AID 435; calls by dose curve; also: potency is read from the fitted curve at half-maximal effect); details: SK-N-SH neuroblastoma cell viability qHTS
Summary of the method: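 CellTiter-Glo ATP luminescence, 20 min RT read; cells pre-plated 5 hr, compound 40 hr at 37 °C, 1500 cells/well, complete medium. Normalized DMSO = 0, 100 uM tamoxifen = 100% inhibition; Hill-fit AC50.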

[16] = Cell Viability - N2a (AID 540); details: N2a mouse neuroblastoma cell viability; series mostly up to 92.2 µM; also: nearly all actives have a fitted effect of over 45% in size
Summary of the method: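 CellTiter-Glo ATP luminescence, read 20 min after reagent at room temperature, reported viability following 40 h compound treatment at 37 °C. N2a mouse neuroblastoma cells seeded 1500/well; Hill equation gave AC50.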

[17] = Cell Viability - NIH 3T3 (AID 541); details: NIH 3T3 cell viability, qHTS; series mostly up to 92.2 µM;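 also: cells exposed to compound for 40 hours; nearly all actives have a fitted effect of over 25% in size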
Summary of the method: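 Intracellular ATP (CellTiter-Glo luminescence, 20 min at room temperature) measured after 40 hr compound exposure at 37 °C of 1000 NIH 3T3 mouse fibroblasts/well in complete medium; AC50 derived by Hill-equation modelling of qHTS concentration-response curves.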

[18] = Cell Viability - HUV-EC-C (AID 542); details: HUV-EC-C endothelial cell viability, qHTS; series mostly up to 92.2 µM;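 also: cells exposed to compound for 40 hours; nearly all actives have a fitted effect of over 35% in size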
Summary of the method: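 CellTiter-Glo luminescence measured ATP loss in HUV-EC-C cells (1000/well) after 40 hr compound exposure at 37 °C, in complete culture medium. Concentration-response data were Hill-fitted to give AC50.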

[19] = Cell Viability - H-4-II-E (AID 543); details: H-4-II-E rat hepatoma viability; series mostly up to 92.2 µM;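 also: cells exposed to compound for 40 hours; nearly all actives have a fitted effect of over 35% in size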
Summary of the method: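 CellTiter-Glo luminescence (intracellular ATP) measured after 40 h compound exposure at 37 °C in H-4-II-E rat hepatoma cells seeded at 1500/well. Values are AC50s fitted with the standard Hill equation.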

[20] = qHTS Assay for Identification of Small Molecule Inducers of Hypoxia Response (AID 2120; active = well fitted curve in the direction sought with a large enough effect in the signal ratio, with a control signal flat, not every such curve was filed as active; the % refers to the signal ratio); details: hypoxia response reporter cells, beta-lactamase ratio readout; series mostly up to 104 µM
Summary of the method: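 Reporter induction read as the CCF4 blue/green (460nm/530nm) emission ratio after 2.5 h dye loading at room temperature. ME-180 HRE-beta-lactamase cells received titrated compounds for 17 h at 37 degrees Celsius; AC50 values derived.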

Measured: Potency

C[C@@H]1CCC[C@H](C)N1NC(=O)c1ccc(Cl)c(S(N)(=O)=O)c1
inactive: [1] | [2] | [3] | [4] | [5] | [6] | [7] | [8] | [9]

COS(C)(=O)=O
inactive: [10] > 92 µM | [11] > 92 µM | [12] > 92 µM | [13] > 92 µM | [14] > 92 µM | [15] > 92 µM | [16] | [17] | [18] | [19] | [20]

O=C(Cc1cccs1)NC1C(=O)N2C(C(=O)[O-])=C(C[n+]3ccccc3)CSC12 (stereo not given)
inactive: [1] | [2] | [3] | [4] | [5] | [6] | [7] | [8] | [9]

C[N+](C)(C)CC(O)CC(=O)O (stereo not given)
inactive: [1] | [2] | [3] | [4] | [5] | [6] | [7] | [8] | [9]

C=CC(C)(O)CCC=C(C)C (stereo not given)
inactive: [10] > 92 µM | [11] > 92 µM | [12] > 92 µM | [13] > 92 µM | [14] > 92 µM | [15] > 92 µM | [16] | [17] | [18] | [19] | [20]

C=C(C)[C@H]1CC=C(C)C(=O)C1
inactive: [10] > 92 µM | [11] > 92 µM | [12] > 92 µM | [13] > 92 µM | [14] > 92 µM | [15] > 92 µM | [16] | [17] | [18] | [19] | [20]

CC1=CC(=O)CC(C)(C)C1(O)/C=C/C(C)=C\C(=O)O (stereo not given)
inactive: [10] > 92 µM | [11] > 92 µM | [12] > 92 µM | [13] > 92 µM | [14] > 92 µM | [15] > 92 µM | [16] | [17] | [18] | [19] | [20]

Cc1occc(=O)c1O
inactive: [10] > 92 µM | [11] > 92 µM | [12] > 92 µM | [13] > 92 µM | [14] > 92 µM | [15] > 92 µM | [16] | [17] | [18] | [19] | [20]

CN1[C@@H]2CC[C@H]1CC(OC(=O)[C@@H](O)c1ccccc1)C2 (stereo not given in full)
inactive: [1] | [2] | [3] | [4] | [5] | [6] | [7] | [8] | [9]

CN1CCCC[C@@H]1CCN1c2ccccc2Sc2ccc(S(C)=O)cc21 (stereo not given in full)
inactive: [1] | [2] | [3] | [4] | [5] | [6] | [7] | [8] | [9]
